Measurements published in PubChem BioAssay (NCATS).
Records with an inconclusive call do not appear. The source made the active and inactive calls. Calls come from the whole dose curve; as a rule, active = well fitted inhibition curve with a large enough effect; inconclusive = small, poorly fitted or top-dose-only effect; inactive = flat fitted curve, though single readings scatter.

The compounds below were run on CRL-7250 (assay: qHTS assay to identify novel small-molecules to repurpose for Merkel cell carcinoma treatment (AID 1296009; note: nearly all actives have a fitted effect of over 60% in size)). Details: MCC and control cell lines, CellTiter-Glo viability, 72 h; series mostly up to 92 µM; activity change, negative = cytotoxicity: at the top concentration.
In short: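 Dose-response viability screen; 72 hr exposure at 37 degree celsius; CellTiter-Glo added, 10 min room temperature, luminescence read; RLUs scaled between no-cell and DMSO wells.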

Row | Structure (SMILES) | outcome
1 | OCC1OC(Oc2cc(O)cc(/C=C/c3ccc(OC4OC(CO)C(O)C(O)C4O)cc3O)c2)C(O)C(O)C1O (stereo not given) | inactive [at 17.4 µM]
2 | C[C@@H]1C(=O)O[C@H]2[C@H]1CC[C@@]1(C)C(=O)C=C[C@](C)(O)[C@H]21 | inactive
3 | CC(O)C(C)n1ncn(-c2ccc(N3CCN(c4ccc(OCC5COC(Cn6cncn6)(c6ccc(Cl)cc6Cl)O5)cc4)CC3)cc2)c1=O (stereo not given) | inactive
4 | CC1(C)CC[C@]2(C(=O)O[C@@H]3O[C@H](CO)[C@@H](O)[C@H](O)[C@H]3O)CC[C@]3(C)C(=CCC4[C@@]5(C)C[C@@H](O)[C@H](O)[C@](C)(C=O)C5CC[C@]43C)[C@@H]2[C@@H]1O (stereo not given in full) | inactive [at 17.4 µM]
5 | COc1ccc(C(=O)CC(=O)O)c2c1C=CC(C)(C)O2 | inactive
6 | C=CC(C)(CC/C=C(\C)CC/C=C(\C)CC(O)/C=C(\C)C(=O)O)O[C@@H]1O[C@H](CO)[C@@H](O)[C@H](O)[C@H]1O[C@@H]1O[C@H](CO)[C@@H](O)[C@H](O)[C@H]1O (stereo not given in full) | inactive [at 17.4 µM]
7 | CC(=O)NC(C(=O)OC1CCC(C)(C)C2CC=C3C(=O)OCC3C12C)C(C)C (stereo not given) | inactive
8 | C=C[C@H]1[C@H](O[C@@H]2O[C@H](CO[C@@H]3OC[C@](O)(CO)[C@H]3O)[C@@H](O)[C@H](O)[C@H]2O)OC=C2C(=O)OCC[C@H]21 | inactive [at 17.4 µM]
9 | CC1CCC23COC(=O)C2=CC(O)CC3C1(C)CCC1=CC(=O)OC1O (stereo not given) | inactive
10 | C=C1CC[C@@]2(OC1)O[C@H]1CC3C4CC=C5C[C@@H](O[C@@H]6O[C@@H](C)[C@H](O)[C@@H](O)[C@H]6O)C[C@@H](O[C@@H]6O[C@H](C)[C@H](O)[C@H](O)[C@H]6O[C@@H]6O[C@@H](C)[C@H](O)[C@@H](O)[C@H]6O)[C@]5(C)C4CC[C@]3(C)[C@H]1[C@@H]2C (stereo not given in full) | inactive [at 9.27 µM]
11 | CC1=C(C)C(=O)OC(C(C)C2C(O)CC3C4C5OC5C5(O)CC(OC6OC(CO)C(O)C(O)C6O)CC(O)C5(C)C4CCC32C)C1 (stereo not given) | inactive [at 17.4 µM]
12 | CC1(C)CC[C@]2(C(=O)O)CC[C@]3(C)C(=CCC4[C@@]5(C)C[C@@H](O)[C@H](O)[C@@](C)(CO)C5CC[C@]43C)C2C1 (stereo not given in full) | inactive [at 17.4 µM]
13 | C=Cc1cc2oc(-c3ccc(O)c(F)c3)nc2cc1O | inactive
14 | COc1cc(/C=C/C(=O)O)ccc1O[C@@H]1O[C@H](CO)[C@@H](O)[C@H](O)[C@H]1O[C@@H]1OC[C@](O)(CO)[C@H]1O | inactive [at 17.4 µM]
15 | CCCSc1nc(NC2CC2c2ccc(F)c(F)c2)c2nnn(C3CC(OCCO)C(O)C3O)c2n1 (stereo not given) | inactive
16 | CC(=O)O[C@@H]1[C@H](O[C@@H]2O[C@@H](CO)[C@H](O)[C@H]2O)[C@@H](O[C@@H]2O[C@@H](C)[C@H](O[C@@H]3OC[C@@H](O)[C@H](O)[C@H]3O)[C@@H](O)[C@H]2O)[C@H](OC(=O)[C@]23CCC(C)(C)C[C@H]2C2=CCC4[C@@]5(C)CC[C@H](O[C@@H]6O[C@H](C(=O)O)[C@@H](O)[C@H](O)[C@H]6O[C@@H]6O[C@H](CO)[C@H](O)[C@H](O)[C@H]6O)[C@@](C)(C=O)C5CC[C@@]4(C)[C@]2(C)CC3)O[C@@H]1C (stereo not given in full) | inactive [at 9.27 µM]
17 | COc1ccc(O[C@@H]2O[C@H](CO)[C@@H](O)[C@H](O)[C@H]2O)cc1OC | inactive
18 | CC(C#N)C(C)O[C@@H]1O[C@H](CO)[C@@H](O)[C@H](O)[C@H]1O (stereo not given in full) | inactive
19 | COc1ccc(C)c2sc(NC(=O)c3ccncc3)nc12 | inactive
20 | COC1CCCC/C(C)=C/C2C=C(C)C(C)C3C(CC(C)C)NC(=O)C23C(=O)C1 (stereo not given) | inactive [at 17.4 µM]
21 | O=C(O[C@@H]1O[C@H](CO)[C@@H](O)[C@H](O)[C@H]1O)c1ccccc1 | inactive
22 | CC(=O)OC[C@]12[C@H](OC(C)=O)[C@H](OC(=O)c3ccccc3)[C@@H]3[C@@H](OC(C)=O)[C@]1(OC3(C)C)[C@H](C)C[C@H](OC(C)=O)[C@@H]2OC(=O)c1ccccc1 | inactive [at 17.4 µM]
23 | O=C(Cn1c2ccccc2c2nc3n(c(=O)c21)CCS3)N1CCCC1 | inactive
24 | COc1cc2c(cc1O)CC(O)(CO)C(CO)C2c1ccc(OC2OC(CO)C(O)C(O)C2O)c(OC)c1 (stereo not given) | inactive [at 17.4 µM]
25 | CC(=O)OC/C(=C/C(=O)O)CC[C@@H]1C(C)=CC(=O)[C@@H]2C(C)(C)CCC[C@@]12C | inactive
26 | CN1CCN(C2=Nc3ccccc3Nc3ccc(OS(=O)(=O)C(F)(F)F)cc32)CC1 | inactive
27 | Cc1ccc(-c2c(-c3nn(C)c4ncnc(N5CCC(N6CCCCC6)C5)c34)cnn2C)cc1 (stereo not given) | inactive
28 | CCC(C)/C=C(C)/C=C/C1=CC2=CC(=O)C(C)(O)C(OC(C)=O)C2CO1 (stereo not given) | inactive
29 | CCC/C=C/C=C/C1CC(O)C2(O)C(=O)OCC12 (stereo not given) | inactive
30 | CCC(C)C(=O)OC[C@H]1O[C@H](O[C@H]2O[C@H](CO)[C@@H](O)[C@H](O)[C@H]2O)[C@H](O)[C@@H](O)[C@@H]1O (stereo not given in full) | inactive [at 17.4 µM]
